Source: PubChem BioAssay (EPA / NIEHS)
Several values for one entry are separate records, joined by “and”; a condition that tells them apart may be missing. Equal values may be shown once. Records with an inconclusive call do not appear. Activity calls are given as the source filed them. The calls were made as follows, unless noted: active = hit-call score of the fitted dose curve at least 0.9, where 1 is the maximum; inactive = score below 0.9.

Columns and labels:
[1] = read-out: Secreted IgG (sIgG), gene 3500; test: BSK_BT_sIgG: BioMAP Diversity Plus: BT Assay for Secreted IgG (sIgG) Biomarker Activity (AID 2284226); conditions: primary human B cells with PBMC
Procedure, shortened: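 Secreted IgG from a human primary B cell–PBMC co-culture was measured by ELISA 24 hours after dosing, with DMSO defining baseline activity.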

[2] = BSK_BT_Bcell_Proliferation: Viability Assessment in the BioMAP Diversity Plus: BT Assay for B cell Proliferation (AID 2284227); conditions: primary human B cells with PBMC
Procedure, shortened: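 Human B cells co-cultured with PBMC were dosed with test chemicals and relative cell number was quantified by SRB staining at 72 h. Cells were fixed in 10% TCA, stained with 0.1% SRB and read at 560 nm. Activity was fitted in the positive direction against DMSO.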

[3] = read-out: Interleukin 6 (IL6), IL6 (gene 3569); test: BSK_BT_xIL6: BioMAP Diversity Plus: BT Assay for Interleukin 6 (IL6) Biomarker Activity (AID 2284228); conditions: primary human B cells with PBMC
Procedure, shortened: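 Readout: secreted IL-6 via Luminex xMAP multiplex, 24 h post-dosing. System: primary human B cells co-cultured with PBMC. Signal change scored relative to DMSO vehicle, positive fitting direction.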

[4] = read-out: Interleukin 17A (IL17A), IL17A (gene 3605); test: BSK_BT_xIL17A: BioMAP Diversity Plus: BT Assay for Interleukin 17A (IL17A) Biomarker Activity (AID 2284229); conditions: primary human B cells with PBMC
Procedure, shortened: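 Luminex xMAP readout of secreted IL-17A; human B cell + PBMC co-culture; 24 h post-dose; positive-direction fit vs DMSO negative control.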

[5] = read-out: Tumor necrosis factor (Homo sapiens) (UniProt P01375); test: BSK_BT_xTNFa: BioMAP Diversity Plus: BT Assay for Tumor necrosis factor alpha (TNF-alpha) Biomarker Activity (AID 2284230); conditions: primary human B cells with PBMC
Procedure, shortened: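 B cells with PBMC in co-culture, dosed and sampled at 24 h; secreted TNF-alpha measured by Luminex xMAP bead assay. Activity fitted in the gain direction against DMSO as negative control and baseline.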

[6] = TAMU_PeakParms_SingleDonor1434_Chronotropy: Texas A&M University (TAMU) 1.5-hr Human Induced Pluripotent Stem Cell (iPSC)-derived Cardiomyocytes Calcium (Ca+2) Flux Assay for Cardiotoxicity: Chronotropy (changes in peak frequency) (AID 2284217); conditions: actives raise or lower the signal
Procedure, shortened: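 iPSC-derived cardiomyocytes (single donor 1434) dosed at 0.2, 1, 10 and 100 uM in 0.5% DMSO for 1.5 h at 37C; Ca2+ dye fluorescence gave average beat frequency. Zero-beat points removed; bidirectional fit versus DMSO, POD as EC05.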

[7] = TAMU_PeakParms_SingleDonor1434_QT: Texas A&M University (TAMU) 1.5-hr Human Induced Pluripotent Stem Cell (iPSC)-derived Cardiomyocytes Calcium (Ca+2) Flux Assay for Cardiotoxicity: QT (decay-rise ratio) (AID 2284235; active = hit-call score of the fitted dose curve at least 0.9, where 1 is the maximum)
Procedure, shortened: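 iPSC-derived cardiomyocytes (single donor 1434) dosed at 0.2, 1, 10, 100 uM final in 0.5% DMSO, 90 min at 37C. Ca2+ flux fluorescence decay/rise ratio; EC05 (5% increase versus DMSO) as POD, excluding beat-arrest and severe-notch data.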

[8] = TAMU_HCS_1.5hr_SingleDonor1434_Cytotoxicity: Cytotoxicity Assessment using High-content Screening (HCS) Fluorescent Imaging for the Texas A&M University (TAMU) 1.5-hr Human Induced Pluripotent Stem Cell (iPSC)-derived Cardiotoxicity Assay (AID 2284234; active = hit-call score of the fitted dose curve at least 0.9, where 1 is the maximum)
Procedure, shortened: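 Human iPSC-derived cardiomyocytes dosed at 0.2, 1, 10, 100 uM final (0.5% DMSO) for 90 min at 37 C. Hoechst 33342-stained nuclei counted by 10x high-content imaging; POD is EC10, a 10% drop in total cell count versus DMSO.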

[9] = CCTE_Mundy_HCI_Cortical_Synap_Neur_Matur_NeuriteSpotCountPerNeuriteLength: CCTE's Synaptogenesis and Neurite Maturation Assay in rat cortical cells for Neurite Spot Count per Neurite Length, Mundy Lab (AID 2284210)
Procedure, shortened: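 Rat primary cortical cultures, AraC added at DIV 5 to suppress glia; chemical exposure from DIV 7 to DIV 12. Fixed cells stained for MAP2 and synaptophysin plus Hoechst; synaptophysin puncta per neurite length quantified by high-content imaging, relative to DMSO.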

[10] = CCTE_Mundy_HCI_Cortical_Synap_Neur_Matur_BPCount: CCTE's Synaptogenesis and Neurite Maturation Assay in rat cortical cells for Branch Point Count, Mundy Lab (AID 2284211)
Procedure, shortened: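 Branch point number is quantified by automated imaging of fluorescently labelled neurites and synapses in rat primary cortical neurons exposed from DIV 7 to DIV 12. Activity is analysed relative to DMSO negative control.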

[11] = CCTE_Mundy_HCI_Cortical_NOG_NeuriteCount: CCTE's Neurite Outgrowth Assay in rat cortical cells for Neurite Count, Mundy Lab (AID 2284212);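 also: cells fixed about two days after chemical exposure began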
Procedure, shortened: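 Neurite number per cell from high-content imaging of betaIII-tubulin immunostaining, with Hoechst nuclear counterstain.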

[12] = CCTE_Mundy_HCI_Cortical_NOG_NeuriteLength: CCTE's Neurite Outgrowth Assay in rat cortical cells for Neurite Length, Mundy Lab (AID 2284213)
Procedure, shortened: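 Neurite length was read by high-content imaging of βIII-tubulin-labelled neurites in rat primary cortical cultures. Activity was fitted relative to DMSO.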

[13] = CCTE_Mundy_HCI_Cortical_Synap_Neur_Matur_NeuriteLength: CCTE's Synaptogenesis and Neurite Maturation Assay in rat cortical cells for Neurite Length, Mundy Lab (AID 2284214)
Procedure, shortened: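 Neurite length in rat primary cortical cultures is imaged after MAP2, synaptophysin and Hoechst staining. Dosing starts DIV 7, ending DIV 12; DMSO serves as negative control and baseline.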

[14] = CCTE_Mundy_HCI_Cortical_Synap_Neur_Matur_NeuriteSpotCountPerNeuron: CCTE's Synaptogenesis and Neurite Maturation Assay in rat cortical cells for Neurite Spot Count per Neuron Count, Mundy Lab (AID 2284215)
Procedure, shortened: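 Read-out: neurite-associated synaptophysin puncta per neuron, imaged by high-content analysis after MAP2, synaptophysin and Hoechst staining. Rat primary cortical cultures, dosed DIV 7 through DIV 12; DMSO served as baseline.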

[15] = CCTE_Mundy_HCI_Cortical_Synap_Neur_Matur_SynapseCount: CCTE's Synaptogenesis and Neurite Maturation Assay in rat cortical cells for Synapse Count, Mundy Lab (AID 2284218)
Procedure, shortened: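 Synapse count per neuron is measured in rat cortical neurons exposed to chemicals between DIV 7 and DIV 12, with glial growth arrested by AraC at DIV 5. Synaptophysin and MAP2 staining is imaged automatically; activity is fitted relative to DMSO.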

[16] = CCTE_Mundy_HCI_Cortical_Synap_Neur_Matur_NeuriteCount: CCTE's Synaptogenesis and Neurite Maturation Assay in rat cortical cells for Neurite Count, Mundy Lab (AID 2284222);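 also: exposure from day 7 to day 12 in vitro with readout at day 12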
Procedure, shortened: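 Rat primary cortical cells; AraC added at DIV 5, chemicals dosed with media change at DIV 7 through DIV 12. MAP2/synaptophysin/Hoechst immunostaining, high-content imaging of neurite number; fitted relative to DMSO.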

[17] = CCTE_Mundy_HCI_Cortical_Synap_Neur_Matur_CellBodySpotCount: CCTE's Synaptogenesis and Neurite Maturation Assay in rat cortical cells for Cell Body Spot Count, Mundy Lab (AID 2284223)
Procedure, shortened: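 Read-out: cell body-associated synaptophysin puncta per neuron, imaged after MAP2, synaptophysin and Hoechst staining. Rat cortical cells, AraC DIV 5, chemical dosing DIV 7, fixation DIV 12. Activity fitted in positive direction relative to DMSO baseline.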

[18] = CCTE_Mundy_HCI_hNP1_Pro_ResponderAvgInten: CCTE's Proliferation Assay in human neuroprogenitor cells, Mundy Lab (AID 2284224; active = hit-call score of the fitted dose curve at least 0.9, where 1 is the maximum;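 also: human neural progenitor cells hNP1 derived from WA09 embryonic stem cells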)
Procedure, shortened: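 Proliferation read as average intensity of BrdU-positive cells, imaged at 26.25 h post-dosing: chemical exposure started after 40–44 h culture, BrdU during final 4 h, paraformaldehyde fixation. Positive-direction fit relative to DMSO.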

Measured: AC50

Sequence of Tumor necrosis factor (Homo sapiens) (P01375 whole entry, looked up): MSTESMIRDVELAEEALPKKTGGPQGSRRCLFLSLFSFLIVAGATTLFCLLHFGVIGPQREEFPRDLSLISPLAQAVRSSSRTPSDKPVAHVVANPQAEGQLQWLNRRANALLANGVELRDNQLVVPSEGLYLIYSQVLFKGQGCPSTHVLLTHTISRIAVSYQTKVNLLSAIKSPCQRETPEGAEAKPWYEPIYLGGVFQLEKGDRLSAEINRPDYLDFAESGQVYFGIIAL

COCc1c(C(C)C)nc(C(C)C)c(/C=C/[C@@H](O)C[C@@H](O)CC(=O)O)c1-c1ccc(F)cc1
active: [1] 0.0231 µM | [2] 0.24 µM | [3] 0.494 µM | [4] 0.312 µM | [5] 0.512 µM

CC(C)(c1cc(Br)c(OCCO)c(Br)c1)c1cc(Br)c(OCCO)c(Br)c1
active: [1] 8.71 µM | [2] 21.2 µM | [3] 16.2 µM | [4] 20.8 µM | [5] 30.2 µM

C=CCOCC(O)CCl (centres undefined)
active: [1] 20 µM
inactive: [2] | [3] | [4] | [5]

C#CC1(O)CC[C@H]2[C@@H]3CCC4=CCCC[C@@H]4[C@H]3CC[C@@]21C (some centres undefined)
active: [1] 10.7 µM | [2] 30.1 µM | [3] 28.1 µM | [4] 14.5 µM | [5] 34.2 µM

CCO[Si](CCCN=C=O)(OCC)OCC
inactive: [1] | [2] | [3] | [4] | [5]

O=C(O)CCCC[C@@H]1SC[C@@H]2NC(=O)N[C@@H]21
inactive: [6] | [7]

CC(C)C(=O)C(C)C
inactive: [1] | [2] | [3] | [4] | [5]

S=C(NC1CCCCC1)NC1CCCCC1
inactive: [3] | [4] | [5]
active: [1] 20 µM | [2] 31.2 µM

c1ccc2c(c1)ccc1cc3c(ccc4ccccc43)cc12
active: [6] 50 µM | [3] 3.57 µM and 15 nM
inactive: [1] | [2] | [4] | [5] | [8]

CCCCC(CC)COC(=O)c1ccccc1O (centres undefined)
active: [1] 7.14 µM
inactive: [2] | [3] | [4] | [5]

c1ccc(-c2ccccn2)nc1
active: [1] 20 µM
inactive: [2] | [3] | [4] | [5]

O=c1c2ccccc2oc2ccccc12
active: [1] 11.7 µM
inactive: [2] | [3] | [4] | [5]

N[C@H]1C(O)O[C@H](CO)[C@H](O)[C@@H]1O (some centres undefined)
inactive: [9] | [10] | [11] | [12] | [13] | [14] | [15] | [16] | [17] | [18]

O=C(Nc1ccccc1SSc1ccccc1NC(=O)c1ccccc1)c1ccccc1
active: [1] 4.59 µM | [2] 5.95 µM | [3] 13.2 µM | [4] 5.93 µM | [5] 11.7 µM

CCCCCCCCc1ccc(Nc2ccc(CCCCCCCC)cc2)cc1
inactive: [1] | [2] | [3] | [4] | [5]

N#[N+]c1ccc2c(S(=O)(=O)[O-])cccc2c1O
inactive: [1] | [2] | [3] | [4] | [5]
